Bioassay records from PubChem.
Only some compounds are listed: those with a hit (about 6.6% of all), similar ones and a draw of the others.
TGFb inhibitor: inhibitors of TGF-b signaling | Potency, µM (series often up to 46.1 µM), usual class: inhibitors | 410,000 tested, 1.2% active | HepG2 CAGA-GFP TGF-b/SMAD3 reporter, GFP fluorescence, 18 h; TGF-beta stimulated, 500 pg/mL final; note: nearly all actives have a fitted effect of over 65% in size
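GFP signal (ex488/em500-530) from TGF-beta-stimulated HEPG2 CAGA-GFP cells, 500 pg/mL final, 18 h at 37 degrees C in DMEM plus 1% FBS, normalized to unstimulated and DMSO-stimulated controls.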
HT1080-NT tox: kills 2HG-producing HT-1080-NT fibrosarcoma cells | HT-1080-NT fibrosarcoma viability, CellTiter-Glo ATP luminescence, 48 h | Potency, µM (highest dose often 46.1 µM), actives largely listed as cytotoxic | 360,000 tested, 1.6% active;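 note: NT is the 2HG producing partner of a matched IDH1 knockdown line; nearly all actives have a fitted effect of over 55% in size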
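Fibrosarcoma NT cells, 750 per well in 5% FBS RPMI, were exposed to compound for 48 hours. Viability: CellTiter-Glo luminescence.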
HepG2 tox-1: HepG2 cytotoxicity, counter-screen for TGF-b inhibitors; AID 588856; 410,000 tested, 0.76% active; Potency, µM (series often up to 46.1 µM), usual class: cytotoxic; HepG2 CAGA-GFP viability, ATP luminescence, 18 h
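CellTiter-Glo luminescence gave cytotoxicity after 18 hours at 37 degrees C. The cells were HepG2 CAGA-GFP in 1% FBS DMEM, stimulated with 500 pg/mL TGF-beta after compound addition. %Activity was normalised to no-cell wells (complete cell-killing) and DMSO (no toxicity), and curves were fitted and classified.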
KB-V1 MDR tox: kills drug-selected multidrug resistant KB-V1 cells; 400,000 tested, 3.4% active; KB-V1 MDR cells viability, CellTiter-Glo, 72 h; Potency, µM (doses to about 46.1 µM), actives largely listed as cytotoxic; note: nearly all actives have a fitted effect of over 60% in size
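Readout: CellTiter-Glo luminescence, 10 min after addition. Cells: KB-V1 MDR subline, 72 h at 37 degrees C with compound. Analysis: corrected, normalized data fitted to concentration-effect curves.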
HT1080 IDH1KD tx: toxicity to HT-1080 IDH1 knockdown cells (counter line) | HT-1080 IDH1 knockdown viability, ATP luminescence, 48 h | Potency, µM (doses to about 46.1 µM), usual class: cytotoxic | 360,000 tested, 2% active | AID 686971
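Knockdown cells (IDH1KD HT-1080) received compounds 2 h after plating at 750 cells/well and were kept 48 h at 37 °C in 5% FBS RPMI. A CellTiter-Glo luminescence read gave % activity for curve fitting.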
KB-3-1 tox: kills parental KB-3-1 adenocarcinoma cells | KB-3-1 viability, CellTiter-Glo ATP luminescence, 72 h | Potency, µM (series often up to 46.1 µM), most hits filed as cytotoxic | 400,000 tested, 1.4% active; note: nearly all actives have a fitted effect of over 60% in size
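Parental KB-3-1 adenocarcinoma cells in phenol-red-free DMEM with 10% FBS were pin-treated with compounds at several concentrations, incubated 72 h at 37 °C, and viability read by CellTiter-Glo luminescence; concentration-effect curves were fitted after normalization.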
TGFb confirm: confirmation of TGF-b signaling inhibitors in HepG2 reporter cells | Potency, µM (highest dose often 46.1 µM), most hits filed as inhibitors | shares compounds with TGFb inhibitor | 1,600 tested, 63% active | HepG2 CAGA-GFP TGF-b reporter, GFP fluorescence, 18 h; cells stimulated with TGF-beta, 500 pg/mL | AID 720534; note: nearly all actives have a fitted effect of over 65% in size
HepG2 tox-2: counter-screen for TGF-b inhibitors: cytotoxicity in HepG2 cells; shares compounds with TGFb inhibitor; HepG2 CAGA-GFP viability, ATP luminescence, 18 h; cells stimulated with TGF-beta, 500 pg/mL; Potency, µM (titrated, usually from 46.1 µM), most hits filed as inhibitors; 1,600 tested, 27% active; AID 720535; note: nearly all actives have a fitted effect of over 70% in size
TGFb CCL64 inh: TGF-b inhibition, CCL64 orthogonal assay; shares compounds with TGFb inhibitor; CCL64 CAGA-GFP reporter, TGF-b stimulated, GFP fluorescence, 18 h; Potency, µM (series often up to 46.1 µM), usual class: inhibitors; 1,600 tested, 41% active; AID 720536; note: nearly all actives have a fitted effect of over 65% in size
COP TGFb inh: validation of TGF-b inhibitors in HepG2 COP promoter reporter; 1,600 tested, 3% active; HepG2 COP-GFP TGF-b reporter, GFP fluorescence, 18 h; cells stimulated by added recombinant TGF-beta; Potency, µM (top dose mostly 46.1 µM), actives largely listed as inhibitors; shares compounds with TGFb inhibitor; note: nearly all actives have a fitted effect of over 70% in size
Hits are given with their value; 0 = inactive; ? = inconclusive; - = no result shown. Calls come from the whole dose curve; as a rule, active = well fitted curve in the direction sought with a large enough effect; inconclusive = small, poorly fitted or top-dose-only effect, or another doubt; inactive = no such curve, though single readings can be large; an effect the other way counts as inactive or inconclusive.

SMILES	TGFb inhibitor	HT1080-NT tox	HepG2 tox-1	KB-V1 MDR tox	HT1080 IDH1KD tx	KB-3-1 tox	TGFb confirm	HepG2 tox-2	TGFb CCL64 inh	COP TGFb inh
c1ccc(Nc2ccc(Nc3ccccc3)cc2)cc1	0	0	0	0	0	0	-	-	-	-
O=C1NCN(c2ccccc2)C12CCN(C(CCc1ccccc1)c1nnnn1Cc1ccccc1)CC2 (stereo unspecified)	18µM	?	0	?	?	?	15µM	?	12µM	0
O=C(Nc1ccc2nc(SCC(=O)N3CCOCC3)sc2c1)c1ccc(Cl)cc1	?	-	0	-	-	-	-	-	-	-
Cc1cccc(C)c1-n1nnnc1C(CCc1ccccc1)N1CCC2(CC1)C(=O)NCN2c1ccccc1 (stereo unspecified)	0	0	0	0	0	0	-	-	-	-
CCC(C(=O)c1ccccc1)P(=O)(NN)c1ccccc1 (stereo unspecified)	0	0	0	0	0	0	-	-	-	-
Cc1ccccc1-n1nc(C)c2c1NC(=O)CSC2c1ccc(N(C)C)cc1 (stereo unspecified)	?	-	0	0	-	0	-	-	-	-
Cc1ccccc1Cc1c(C)nc2c(C(=O)NCc3ccco3)cnn2c1C	?	?	0	?	?	0	-	-	-	-
CC1CCC/C=C/C2CC(O)CC2C(O)/C=C/C(=O)O1 (stereo unspecified)	0.112µM	?	0	?	?	?	0.0651µM	?	?	0
Cc1ccc(S(=O)(=O)c2nnn3c2nc(N2CCC(C(N)=O)CC2)c2cc(Cl)ccc23)cc1C	0	-	0	?	-	0	-	-	-	-
CCOc1ccc(NC(=O)Cn2cc(C(=O)c3ccccc3)c3ccccc32)cc1	?	-	0	-	-	-	-	-	-	-
O=C1NCN(c2ccccc2)C12CCN(C(c1ccccc1)c1nnnn1Cc1ccccc1)CC2 (stereo unspecified)	11µM	0	0	?	?	0	18µM	0	12µM	0
CC[C@@]1(O)C(=O)OCc2c1cc1n(c2=O)Cc2cc3c(N)cccc3nc2-1	0.562µM	2.06µM	0	0	1.3µM	?	1.16µM	0.411µM	0	0
CN(C)c1ccc(P(=O)(Nc2ccc([N+](=O)[O-])cc2)N2CCOCC2)c(NC(=O)c2cccs2)c1 (stereo unspecified)	?	0	0	0	0	0	-	-	-	-
Cc1cc(OCC(=O)N2CCN(CCc3ccncc3)CC2)ccc1Cl	?	-	0	0	-	0	-	-	-	-
COc1cc([C@@H]2c3cc4c(cc3[C@@H](O)C3COC(=O)C32)OCO4)cc(OC)c1O (stereo partly specified)	0	-	0	-	-	-	-	-	-	-
CSCCC(c1nnnn1C1CCCCC1)N1CCC(n2c(=O)[nH]c3ccccc32)CC1 (stereo unspecified)	14.1µM	?	0	0	?	0	25.9µM	0	0	0
O=C1NCN(c2ccccc2)C12CCN(C(CCc1ccccc1)c1nnnn1-c1ccc3c(c1)OCCO3)CC2 (stereo unspecified)	13µM	?	0	0	0	?	?	0	4.1µM	0
O=[N+]([O-])c1ccc(N(CCO)CCO)c2c1no[n+]2[O-]	7.08µM	8.2µM	0	20.6µM	5.8µM	4.61µM	10.3µM	13µM	11.6µM	?
O=C(COc1ccc(Br)cc1)Nc1ccc(Cl)cc1C(=O)c1ccccc1	0	-	0	-	-	-	-	-	-	-
CNC(=O)Nc1ccc(C(=O)N/N=C\C23CC[C@@H](O)CC2(O)CC[C@@H]2[C@@H]3CCC3(C)C(C4=CC(=O)OC4)CCC23O)cc1 (stereo partly specified)	0	?	0	0	?	?	-	-	-	-
C[C@H]1COC(=O)[C@H](Cc2ccc(F)cc2)CC/C=C/C[C@@H](CC(=O)N(CCO)Cc2ccccc2)C(=O)N1	?	0	0	0	0	0	-	-	-	-
CC12CCC(O)CC1CCC1C2CCC2(C)C(C3=CC(=O)OC3)CCC12O (stereo unspecified)	4µM	1.5µM	0	0.73µM	1.2µM	1.2µM	16µM	2.6µM	1.3µM	0
CCOc1ccc(C2c3c(-c4ccccc4O)n[nH]c3C(=O)N2Cc2ccncc2)cc1 (stereo unspecified)	?	-	0	0	-	?	-	-	-	-
O=C(Cn1c(=O)oc2cc(S(=O)(=O)NCc3ccccc3)ccc21)Nc1ccc(F)c(Cl)c1	0	-	0	0	-	0	-	-	-	-
CN1CC(C(=O)c2ccccc2)C(c2ccccc2)C1 (stereo unspecified)	0	0	0	0	0	0	-	-	-	-
COc1ccc(-n2c(/C=C/c3cccc(F)c3)nc3ccccc3c2=O)cc1Cl	?	-	0	0	-	0	-	-	-	-
O=C(c1cn(Cc2ccccc2F)c2ncccc12)C(F)(F)F	?	0	0	0	0	0	?	0	0	0
NC1=C(Br)C(=O)c2ccccc2C1=O	5.62µM	25.9µM	5.62µM	11.6µM	20.6µM	?	5.17µM	8.2µM	9.2µM	?
